Structures are written as SMILES. The panel holds about 83,000 compounds, 20% with a hit somewhere; the sample as a whole holds those more often.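 Compound tested at a single concentration for 48 hours in 96-well plates; a percent growth value below 10 was scored as active.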 Activity calls are given as the source filed them.

The subject of this assay is HL-60(TB) leukemia. The assay is described as follows: NCI-60 one-dose screen, 48 h (100 = growth as untreated, 0 = no growth, -100 = all killed). The following applies: 10 µM unless noted.
Regarding `CC1NC(C)c2ccc3ccccc3c2O1` (centres undefined), the growth was 99.4% (inactive). With `Nc1cc2c(cc1Br)[nH]c(=O)c1ccccc12`, the growth was 91% (inactive). With `O=C1C(Cl)=C(Cl)C(Cl)(Cl)C(Cl)C1(Cl)Cl` (centres undefined), the growth is 77.7% (inactive). Take `CC1=C(N2CCOCC2)C(N2CCOCC2)=C(C)C(=O)C1=O`: the growth is 97.3% (inactive). Regarding `COc1cc(/C=C2\CN(S(=O)(=O)c3ccc(C)cc3)C/C(=C\c3cc(CN4CCOCC4)c(O)c(OC)c3)C2=O)cc(CN2CCOCC2)c1O`, the growth is -15.5% (active). For the compound `COc1cccc(-c2[nH]c(=S)ncc2C(=O)c2ccccc2)c1`, the growth is 78.2% (inactive). The same measure for `Cc1cc(O)c(C2=NN(c3ccc(S(N)(=O)=O)cc3)C(/C=C/c3ccccc3)C2)cc1Cl` (centres undefined): 89.7% (inactive); for `CCCCCCCCCCCCCCCCCCOc1ccccc1CC(=O)NCC[N+]1(C)CCOCC1`: -10.6% (active). For the compound `CC1=CC[C@@H]2CC[C@]3(C)[C@H](CC[C@@H]4[C@@]5(C)CCCNC(C)(C)[C@@H]5CC[C@]43C)[C@H]2[C@@H]1C`, the growth was 21.7% (inactive).

On to `Cn1cc(-c2csc(-c3c[nH]c4ccc(F)cc34)n2)c2cccnc21`, for which the growth was 24.5% (inactive).

In the case of `O=C(Nc1nc(-c2ccccc2)cs1)c1cc(O)c(O)c(O)c1`, the growth is 12.6% (inactive).

In the case of `O=C(CCN1CCCC1)Nc1ccc2c(NCCCc3ccccc3)c3ccccc3nc2c1`, the growth was -55.6% (active). `CC(=O)NC1(C(=O)O)CCCC1`: the growth is 101% (inactive). Take `C[C@@H]1C(=O)N(C[C@@H](Cc2ccccc2)NC(=O)OCc2ccccc2)[C@]1(Cc1ccccc1)C(=O)OCc1ccccc1`: the growth was 13.1% (inactive).
